This note sets out measurements from PMC4336329 (PLoS ONE, 2015).

In all, about 310,000 compounds went through this assay and about 14,000 (4.5%) showed an effect of 50% or more. The effect is printed as a negative number. The sample holds strong results, similar compounds and a random draw of the others, so the mix is not that of the screen.
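Further: peak tail current of the secondary pulse compared with the same well before compound.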

The target in this test is human ether-à-go-go-related gene (hERG) potassium channel (human, UniProt Q12809). As to the kind of experiment: primary screen, population patch clamp on CHO cells stably expressing hERG; higher = less effect of the substance.
Chain of human ether-à-go-go-related gene (hERG) potassium channel (Q12809 whole entry, looked up): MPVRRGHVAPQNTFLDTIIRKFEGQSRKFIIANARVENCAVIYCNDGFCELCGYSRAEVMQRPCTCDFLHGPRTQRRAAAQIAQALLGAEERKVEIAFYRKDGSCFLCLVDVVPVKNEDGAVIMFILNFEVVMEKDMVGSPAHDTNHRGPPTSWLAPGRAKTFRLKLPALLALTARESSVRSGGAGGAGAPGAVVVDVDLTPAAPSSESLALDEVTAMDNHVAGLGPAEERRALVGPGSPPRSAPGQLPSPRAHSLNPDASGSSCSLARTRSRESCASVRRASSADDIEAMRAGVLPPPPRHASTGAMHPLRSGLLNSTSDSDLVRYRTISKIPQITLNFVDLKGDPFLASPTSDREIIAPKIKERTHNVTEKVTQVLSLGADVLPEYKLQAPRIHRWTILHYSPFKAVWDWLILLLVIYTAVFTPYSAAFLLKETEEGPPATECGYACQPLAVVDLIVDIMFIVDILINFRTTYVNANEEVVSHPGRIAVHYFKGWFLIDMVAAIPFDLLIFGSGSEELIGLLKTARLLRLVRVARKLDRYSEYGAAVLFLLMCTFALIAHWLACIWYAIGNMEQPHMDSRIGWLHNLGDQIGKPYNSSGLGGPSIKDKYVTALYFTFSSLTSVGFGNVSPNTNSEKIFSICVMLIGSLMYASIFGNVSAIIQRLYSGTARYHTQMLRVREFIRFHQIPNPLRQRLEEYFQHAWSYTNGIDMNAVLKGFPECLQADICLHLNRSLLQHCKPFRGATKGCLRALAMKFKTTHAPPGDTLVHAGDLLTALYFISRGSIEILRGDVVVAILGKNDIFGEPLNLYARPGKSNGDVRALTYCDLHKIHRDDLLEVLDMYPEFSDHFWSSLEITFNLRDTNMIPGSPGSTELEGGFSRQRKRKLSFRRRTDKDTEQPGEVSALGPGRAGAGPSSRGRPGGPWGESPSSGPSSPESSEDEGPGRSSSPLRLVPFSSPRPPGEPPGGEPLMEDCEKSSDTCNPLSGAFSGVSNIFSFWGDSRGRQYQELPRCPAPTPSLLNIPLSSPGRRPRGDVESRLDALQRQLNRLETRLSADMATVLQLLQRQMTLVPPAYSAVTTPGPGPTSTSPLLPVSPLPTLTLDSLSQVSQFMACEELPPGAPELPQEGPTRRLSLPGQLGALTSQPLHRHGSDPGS
Take `Nc1nc(CSc2ncccn2)nc(Nc2ccccc2)n1`: the “hERG current change (%, negative = inhibition) at 10uM” value is listed as 1.55%.

Take `O=C(NCCCN1CCOCC1)c1c(O)c2cc(Br)cc(Br)c2[nH]c1=O`: the “hERG current change (%, negative = inhibition) at 10uM” value is -64.6%.

Regarding `Cc1ccccc1N(C(=O)c1csnn1)C(C(=O)NC1CCCCC1)c1ccncc1` (centres unmarked), the “hERG current change (%, negative = inhibition) at 10uM” value came out at 10.7%.

Turning to `O=C(c1ncn(Cc2ccccc2)c1C(=O)N1CCc2ccccc2C1)N1CCc2ccccc2C1`, the “hERG current change (%, negative = inhibition) at 10uM” value amounted to -30.4%.

`CC1CCC(C(C)C)C(OC(=O)Cn2nnc3c(cnn3-c3ccccc3)c2=O)C1` (centres unmarked): the “hERG current change (%, negative = inhibition) at 10uM” value was 3.74%.

Regarding `O=C(Nc1cccc(S(=O)(=O)N2CCOCC2)c1)[C@@H]1CCCN1S(=O)(=O)c1ccc(Cl)cc1`, the “hERG current change (%, negative = inhibition) at 10uM” value is reported as -62.8%.

For `CC(=O)Nc1c2c(nn1-c1cccc(Cl)c1)CS(=O)C2` (centres unmarked), the “hERG current change (%, negative = inhibition) at 10uM” value is -1.6%.

As to `Cc1ccc(CNC(=O)CCC2CCCN(Cc3cccc4cccnc34)C2)o1` (centres unmarked), the “hERG current change (%, negative = inhibition) at 10uM” value is -66%.

Turning to `CCCCN(CCCC)CC(O)Cn1c2ccccc2c(=O)c2ccccc21` (centres unmarked), the “hERG current change (%, negative = inhibition) at 10uM” value was -68%.

On to `CC[n+]1c(C)n(-c2ccccc2)c2ccc(NC(C)=O)cc21.[I-]`, for which the “hERG current change (%, negative = inhibition) at 10uM” value is 11%.

Take `CC(C)CN(C(=O)COC(=O)c1ccc([N+](=O)[O-])o1)C1CCS(=O)(=O)C1` (centres unmarked): the “hERG current change (%, negative = inhibition) at 10uM” value was -31.8%.

As for `CCOc1ccc(NC(=O)CN2CCN(S(=O)(=O)c3ccc(Cl)cc3)CC2)cc1`, the “hERG current change (%, negative = inhibition) at 10uM” value came out at -9.26%.

`Cc1ccc(Nc2cnn(C34CC5CC(CC(CC(=O)O)(C5)C3)C4)c(=O)c2Cl)cc1`: the “hERG current change (%, negative = inhibition) at 10uM” value is 12%.

With `CN1CCc2nc3ccc(F)cc3c(C(N)=O)c2C1.Cl`, the “hERG current change (%, negative = inhibition) at 10uM” value was -4.4%.

On to `O=C(NCCc1cn2ccccc2n1)c1cc(COc2c(F)cccc2F)on1`, for which the “hERG current change (%, negative = inhibition) at 10uM” value was -64.9%.

Consider `Cl.O=C(CN1CCCC1)N1c2ccccc2Sc2ccc(Cl)cc21`, for which the “hERG current change (%, negative = inhibition) at 10uM” value is given as 0.273%.

On to `COc1ccc(Nc2nc(C(=O)NCc3ccco3)cs2)cc1`, for which the “hERG current change (%, negative = inhibition) at 10uM” value turned out to be -14.4%.

With `COC(=O)c1cc(S(=O)(=O)NCCc2ccc(C)cc2)c[nH]1`, the “hERG current change (%, negative = inhibition) at 10uM” value was -9.92%.

In the case of `Cc1ccccc1C(OCCN(C)C)C1CCCCC1.O=C(O)C(=O)O` (centres unmarked), the “hERG current change (%, negative = inhibition) at 10uM” value is reported as -16.3%.

As for `c1ccc2c(c1)nc(NC1CCCCC1)c1nncn12`, the “hERG current change (%, negative = inhibition) at 10uM” value is given as -35.2%.

`Cc1ccc(S(=O)(=O)N2CCN(Cc3csc(C)n3)CC2)cc1`: the “hERG current change (%, negative = inhibition) at 10uM” value was 6.87%.

Turning to `N#CC[n+]1cc(-c2ccc(Cl)cc2)n2c1CCC2.[Cl-]`, the “hERG current change (%, negative = inhibition) at 10uM” value is 5.21%.

In the case of `COc1ccc(CCNc2nc(-c3cccnc3)nc3ccccc23)cc1OC`, the “hERG current change (%, negative = inhibition) at 10uM” value is -1.54%.

Take `CC(=O)Oc1ccccc1C(=O)N(C1CCCCC1)C1CCCCC1`: the “hERG current change (%, negative = inhibition) at 10uM” value is recorded as 15.3%.

As to `O=C(c1ccc([N+](=O)[O-])s1)N1CCN(c2ccc(C(F)(F)F)cn2)CC1`, the “hERG current change (%, negative = inhibition) at 10uM” value is given as -67.5%.

`COc1ccccc1-n1cnc2cc(NS(=O)(=O)c3ccc(Br)cc3)ccc21`: the “hERG current change (%, negative = inhibition) at 10uM” value is given as -3.3%.

With `CCN(CC)CCSc1nnc2c3cc(C)ccc3n(Cc3ccccc3)c2n1`, the “hERG current change (%, negative = inhibition) at 10uM” value is -79.1%.

Consider `CCn1c(C)c(C(=O)O)c2cc(OC)ccc21`, for which the “hERG current change (%, negative = inhibition) at 10uM” value was 6.41%.

Consider `CCOC(=O)C1CCCN(C(=O)c2cc(-c3ccc(C)cc3)nc3ccccc23)C1` (centres unmarked), for which the “hERG current change (%, negative = inhibition) at 10uM” value was -37.6%.

Take `CN(CC(=O)Nc1ccc(Cl)c(C(F)(F)F)c1)C(=O)CCCNC(=O)c1ccc(Cl)cc1`: the “hERG current change (%, negative = inhibition) at 10uM” value was -52.2%.

With `COC(=O)c1cc(NC(=O)Cn2nc(C)n3cccc3c2=O)cc(C(=O)OC)c1`, the “hERG current change (%, negative = inhibition) at 10uM” value was 4.88%.

For `Cc1nn(Cc2ccccc2Cl)c(C)c1NC(=O)Cn1nc([N+](=O)[O-])c(Cl)c1C`, the “hERG current change (%, negative = inhibition) at 10uM” value was found to be 7.21%.

As to `O=C(Nc1ccccc1)N1CCCc2ccccc21`, the “hERG current change (%, negative = inhibition) at 10uM” value was -79.2%.

Regarding `O=C(NCc1ccco1)c1cccc(F)c1`, the “hERG current change (%, negative = inhibition) at 10uM” value is 6.59%.

As to `CCOc1ccc(OCCC(=O)OCC(=O)NCCc2ccc(S(N)(=O)=O)cc2)cc1`, the “hERG current change (%, negative = inhibition) at 10uM” value is -4.49%.

With `CCn1c(N2CCN(C(=O)c3ccco3)CC2)nc2ccccc21`, the “hERG current change (%, negative = inhibition) at 10uM” value is -50.7%.

As to `COc1ccc(Nc2nc(-c3ccccc3)nc3ccccc23)c(OC)c1`, the “hERG current change (%, negative = inhibition) at 10uM” value came out at -1.67%.

In the case of `CCOc1ccc(-c2nc(CSCC(=O)NCCN3CCOCC3)c(C)o2)cc1`, the “hERG current change (%, negative = inhibition) at 10uM” value came out at 11.3%.

With `Cl.O=C(CNCCO)N1CCc2ccccc21`, the “hERG current change (%, negative = inhibition) at 10uM” value is listed as -5.27%.

On to `Cc1cc(SCC(=O)Nc2c(C)n(C)n(-c3ccccc3)c2=O)nc2ccccc12`, for which the “hERG current change (%, negative = inhibition) at 10uM” value was -38.7%.

Turning to `Cc1cccc(C(=O)N[C@@H](C)C(=O)N2CCN(c3ncccn3)CC2)c1`, the “hERG current change (%, negative = inhibition) at 10uM” value is recorded as -3.21%.

Regarding `FC(F)(F)c1nnc2ccc(NCc3ccccc3)nn12`, the “hERG current change (%, negative = inhibition) at 10uM” value is 8.9%.

On to `c1ccc(-c2nn3c(Cn4nnc5ccccc54)nnc3s2)nc1`, for which the “hERG current change (%, negative = inhibition) at 10uM” value turned out to be -14.4%.

`O=C(O)c1ccc2c(=O)n3c(nc2c1)/C(=C/c1ccccc1Br)CC3`: the “hERG current change (%, negative = inhibition) at 10uM” value is 4.66%.
